For 21 molecules, Inhibition results are on record in ChEMBL document CHEMBL4296182, “CO-ADD screening of NIH NCI Diversity Set V”.

For part of these data: Entries with a potency or affinity are not part of this list.

The subject of one test is Staphylococcus aureus. Description: Antibacterial activity against Staphylococcus aureus MRSA ATCC 43300 (CO-ADD:GP_020); MIC in CAMBH media using NBS plates, by Resazurin F(560/590). The class given is functional. The note with it: Concentration 20 uM, ASSAY_TEST Inhibition of Bacterial Growth, detection method Resazurin, Fluorescence (ex560/em590), MEDIA CAMHB, plate type 384well, CORNING #3640, time 18 hr. In general terms: Alamar Blue is a resazurin reagent that responds to reducing activity.

The next test concerns Acinetobacter baumannii. The test can be described thus: Antibacterial activity against Acinetobacter baumannii ATCC 19606 (CO-ADD:GN_034); MIC in CAMBH media using NBS plates, by Resazurin F(560/590). The class given is functional. The note with it: Concentration 20 uM, ASSAY_TEST Inhibition of Bacterial Growth, detection method Resazurin, Fluorescence (ex560/em590), MEDIA CAMHB, plate type 384well, CORNING #3640, time 18 hr.

The subject of the next test is Escherichia coli. The test can be described thus: Antibacterial activity against Escherichia coli ATCC 25922 (CO-ADD:GN_001); MIC in CAMBH media using NBS plates, by Resazurin F(560/590). The class given is functional. The note with it: Concentration 20 uM, ASSAY_TEST Inhibition of Bacterial Growth, detection method Resazurin, Fluorescence (ex560/em590), MEDIA CAMHB, plate type 384well, CORNING #3640, time 18 hr.

A further test deals with Klebsiella pneumoniae. Conditions: Concentration 20 uM; ASSAY_TEST Inhibition of Bacterial Growth; detection method Absorption (OD600); MEDIA CAMHB; plate type 384well; NBS; CORNING #3640; time 18 hr.
The subject of a further test is Candida albicans. Conditions: 20 µM.
The next test deals with Cryptococcus neoformans. The note with it: Concentration 20 uM; ASSAY_TEST Inhibition of Fungal Growth; detection method Resazurin; Absorption (OD600-OD570); plate type 384well; NBS; CORNING #3640.

For `Nc1cc([N+](=O)[O-])ccc1Nc1ccc(O)cc1`, the Inhibition – broadly, the change of the read-out against control, counted positive when it falls – in the test on Staphylococcus aureus was -9.75%; in the test on Acinetobacter baumannii it was -11.21%; with Escherichia coli it was 0.26%; in the test with Klebsiella pneumoniae, 0.39%; in the test with Candida albicans, 3.23%; with Cryptococcus neoformans, -0.22%.
On to `Nc1nc(N)c(/N=N/c2ccc(C(=O)O)cc2)c(N)n1`, for which the Inhibition in the test with Staphylococcus aureus is 20.24%; in the test on Acinetobacter baumannii, -14.9%; in the test with Escherichia coli, 9.92%; in the test with Klebsiella pneumoniae it was 6.15%; with Candida albicans it was 7.35%; in the test on Cryptococcus neoformans, -10.91%.
Consider `Cc1ccc2nc(Cl)cc(=O)n2c1`, for which the Inhibition with Staphylococcus aureus was 3.79%; with Acinetobacter baumannii it was -0.85%; in the test on Escherichia coli, -11.05%; in the test on Klebsiella pneumoniae, 5.29%; with Candida albicans it was 1.34%; in the test with Cryptococcus neoformans it was 9.92%.
Turning to `NC(=O)C1=CC2C3C=CC2(O)C(=O)OC3O1` (stereo unspecified), the Inhibition in the test on Staphylococcus aureus was -0.72%; with Acinetobacter baumannii it was 9.98%; in the test on Escherichia coli it was -7.05%; in the test on Klebsiella pneumoniae it was 15.67%; in the test with Candida albicans it was 3.39%; in the test with Cryptococcus neoformans it was 2.22%.
Take `O=C(/C=C/c1ccccc1)CC(c1ccccc1)N1CCOCC1` (stereo unspecified): the Inhibition in the test on Staphylococcus aureus is 13.93%; with Acinetobacter baumannii, 0.36%; with Escherichia coli, -4.09%; in the test on Klebsiella pneumoniae it was 21.53%; with Candida albicans, 12.7%; with Cryptococcus neoformans, -9.56%.
In the case of `CCOC(=O)C(C#N)C(=N)C1C(=O)OC2CCCCC21` (stereo unspecified), the Inhibition in the test with Staphylococcus aureus was 5.44%; in the test with Acinetobacter baumannii, -19.8%; with Escherichia coli it was 15.65%; in the test with Klebsiella pneumoniae, 4.77%; in the test on Candida albicans, -2.13%; in the test with Cryptococcus neoformans, -12.86%.
Take `O=C(O)CCC(=O)OCCN(Cc1ccc(Oc2ccc([N+](=O)[O-])cc2)cc1)C(=O)C(Cl)Cl`: the Inhibition in the test with Staphylococcus aureus is -5.95%; in the test on Acinetobacter baumannii, 0.5%; in the test on Escherichia coli, -4.03%; in the test on Klebsiella pneumoniae, 4.09%; in the test on Candida albicans, 4.52%; in the test with Cryptococcus neoformans, -1.27%.
For `O=C(Nc1cccc2ccccc12)c1ccccc1`, the Inhibition with Staphylococcus aureus is 1.57%; in the test on Acinetobacter baumannii, -13.68%; with Escherichia coli, 5.05%; in the test on Klebsiella pneumoniae, -4.37%; with Candida albicans, 0.1%; in the test with Cryptococcus neoformans, -4.91%.
`O=C1c2ccccc2C(=O)c2[nH]cnc21`: the Inhibition in the test with Staphylococcus aureus was -4.2%; with Acinetobacter baumannii, -6.06%; in the test with Escherichia coli it was -19.22%; in the test with Klebsiella pneumoniae, 13.37%; in the test with Candida albicans, 6.65%; in the test on Cryptococcus neoformans, 21.89%.
For `N[C@H](C(=O)O)[C@H]1ON=C(Cl)[C@@H]1O`, the Inhibition in the test on Staphylococcus aureus is 11.62%; with Acinetobacter baumannii, -0.47%; in the test with Escherichia coli, 10.43%; in the test with Klebsiella pneumoniae it was 5%; in the test on Candida albicans it was 2.6%; in the test with Cryptococcus neoformans, -3.55%.
Regarding `Clc1ccc(-c2[nH]nc3c2Cc2ccccc2-3)cc1Cl`, the Inhibition in the test with Staphylococcus aureus is -2.87%; with Acinetobacter baumannii it was 13.22%; in the test on Escherichia coli, -5.11%; with Klebsiella pneumoniae, 8.31%; in the test with Candida albicans it was 5.84%; with Cryptococcus neoformans, 2.71%.
With `Nc1ccc2c(c1Cl)C(=O)c1ccc(N)c(Cl)c1C2=O`, the Inhibition in the test with Staphylococcus aureus is 3.14%; in the test with Acinetobacter baumannii it was -5.21%; with Escherichia coli, 14.11%; in the test with Klebsiella pneumoniae, 8.12%; with Candida albicans, -1.01%; in the test with Cryptococcus neoformans, 17.48%.
For `O=C(CN1CCCC1)Nc1nc(-c2ccc(Cl)cc2)cs1`, the Inhibition with Staphylococcus aureus is -2.74%; in the test with Acinetobacter baumannii, 10.5%; with Escherichia coli, -10.54%; with Klebsiella pneumoniae, 13.35%; in the test on Candida albicans, 4.21%; in the test with Cryptococcus neoformans it was -1.35%.
As to `Cc1cc2c3ccccc3ncn2n1`, the Inhibition is 14.33% in the test with Staphylococcus aureus; -9.67% in the test with Acinetobacter baumannii; 5.54% in the test on Escherichia coli; 9.54% in the test with Klebsiella pneumoniae; 5.02% in the test with Candida albicans; -5.91% in the test on Cryptococcus neoformans.
For the molecule `CCc1ccc(CCN2C(=O)c3ccccc3C2=O)nc1`, the Inhibition in the test on Staphylococcus aureus is 9.03%; with Acinetobacter baumannii, 4.62%; with Escherichia coli, -1.52%; in the test on Klebsiella pneumoniae, 17.62%; in the test on Candida albicans it was 2.59%; in the test on Cryptococcus neoformans it was -6.09%.
In the case of `CC1=CC(=O)CC(C)(C)C1(O)/C=C/C(C)=C/C(=O)O` (stereo unspecified), the Inhibition was -9.32% with Staphylococcus aureus; -14.23% with Acinetobacter baumannii; 1.66% in the test on Escherichia coli; 3.67% in the test on Klebsiella pneumoniae; 5.51% in the test on Candida albicans; -3.67% in the test with Cryptococcus neoformans.
Regarding `CCN(CC)C(=O)Cn1ccc(NC(C)=O)nc1=O`, the Inhibition in the test on Staphylococcus aureus is -5.08%; in the test with Acinetobacter baumannii it was -19.36%; with Escherichia coli, 5.52%; in the test on Klebsiella pneumoniae, 3.42%; in the test with Candida albicans, 0.38%; in the test on Cryptococcus neoformans it was -8.8%.
Turning to `CN(C)S(=O)(=O)N1C(=O)c2ccccc2C1=O`, the Inhibition is 5.4% with Staphylococcus aureus; 12.12% with Acinetobacter baumannii; -0.21% in the test on Escherichia coli; 11.91% in the test on Klebsiella pneumoniae; 5.89% in the test with Candida albicans; -1.33% in the test on Cryptococcus neoformans.
Consider `C(=N\n1cnnc1)/c1ccc2c(c1)CCC2`, for which the Inhibition in the test on Staphylococcus aureus was 10.16%; in the test on Acinetobacter baumannii it was -8.61%; in the test with Escherichia coli it was 2.79%; in the test on Klebsiella pneumoniae, 9.91%; in the test with Candida albicans, 12.8%; in the test with Cryptococcus neoformans it was -5.02%.
Turning to `CCCCNCC1CCCO1` (stereo unspecified), the Inhibition is 9.4% in the test on Staphylococcus aureus; -3.42% in the test with Acinetobacter baumannii; 8.45% with Escherichia coli; 9.23% with Klebsiella pneumoniae; -0.1% with Candida albicans; -3.66% in the test on Cryptococcus neoformans.
On to `CC1=C(c2ccccc2)C=NNCC1=O`, for which the Inhibition in the test with Staphylococcus aureus is 7.06%; with Acinetobacter baumannii it was -11.86%; in the test on Escherichia coli, 19.62%; in the test on Klebsiella pneumoniae it was 15.54%; in the test with Candida albicans it was 3.87%; in the test with Cryptococcus neoformans it was -8.22%.
